Results reported in ChEMBL document CHEMBL2218924, “A broad activity screen in support of a chemogenomic map for kinase signalling research and drug discovery” (Biochem J, 2013).

How the values were obtained:
[1] = molecular target: T1, Serine/threonine-protein kinase 3 (Homo sapiens) (UniProt Q13188); details: at 1 µM
T1 sequence (whole entry): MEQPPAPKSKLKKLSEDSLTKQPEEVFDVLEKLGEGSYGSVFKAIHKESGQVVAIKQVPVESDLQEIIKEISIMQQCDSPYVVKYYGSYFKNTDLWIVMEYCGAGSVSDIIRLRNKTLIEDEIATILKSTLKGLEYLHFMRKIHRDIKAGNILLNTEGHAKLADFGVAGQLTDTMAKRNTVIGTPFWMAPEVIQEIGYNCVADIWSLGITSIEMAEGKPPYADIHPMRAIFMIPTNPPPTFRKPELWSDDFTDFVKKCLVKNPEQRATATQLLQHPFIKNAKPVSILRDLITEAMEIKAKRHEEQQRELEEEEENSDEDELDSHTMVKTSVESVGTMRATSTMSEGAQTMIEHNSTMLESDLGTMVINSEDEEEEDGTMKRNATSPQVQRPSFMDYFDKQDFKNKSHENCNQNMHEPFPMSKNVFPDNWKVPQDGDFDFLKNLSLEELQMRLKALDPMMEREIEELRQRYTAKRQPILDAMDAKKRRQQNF

[2] = molecular target: T1, Serine/threonine-protein kinase 3 (Homo sapiens); details: at 10 µM
[3] = molecular target: Serine/threonine-protein kinase 24 (Homo sapiens) (UniProt Q9Y6E0); details: at 1 µM
[4] = molecular target: Serine/threonine-protein kinase 24 (Homo sapiens) (UniProt Q9Y6E0); details: at 10 µM
[5] = molecular target: T2, Tyrosine-protein kinase Mer (Homo sapiens) (UniProt Q12866); details: at 1 µM
T2 sequence (whole entry): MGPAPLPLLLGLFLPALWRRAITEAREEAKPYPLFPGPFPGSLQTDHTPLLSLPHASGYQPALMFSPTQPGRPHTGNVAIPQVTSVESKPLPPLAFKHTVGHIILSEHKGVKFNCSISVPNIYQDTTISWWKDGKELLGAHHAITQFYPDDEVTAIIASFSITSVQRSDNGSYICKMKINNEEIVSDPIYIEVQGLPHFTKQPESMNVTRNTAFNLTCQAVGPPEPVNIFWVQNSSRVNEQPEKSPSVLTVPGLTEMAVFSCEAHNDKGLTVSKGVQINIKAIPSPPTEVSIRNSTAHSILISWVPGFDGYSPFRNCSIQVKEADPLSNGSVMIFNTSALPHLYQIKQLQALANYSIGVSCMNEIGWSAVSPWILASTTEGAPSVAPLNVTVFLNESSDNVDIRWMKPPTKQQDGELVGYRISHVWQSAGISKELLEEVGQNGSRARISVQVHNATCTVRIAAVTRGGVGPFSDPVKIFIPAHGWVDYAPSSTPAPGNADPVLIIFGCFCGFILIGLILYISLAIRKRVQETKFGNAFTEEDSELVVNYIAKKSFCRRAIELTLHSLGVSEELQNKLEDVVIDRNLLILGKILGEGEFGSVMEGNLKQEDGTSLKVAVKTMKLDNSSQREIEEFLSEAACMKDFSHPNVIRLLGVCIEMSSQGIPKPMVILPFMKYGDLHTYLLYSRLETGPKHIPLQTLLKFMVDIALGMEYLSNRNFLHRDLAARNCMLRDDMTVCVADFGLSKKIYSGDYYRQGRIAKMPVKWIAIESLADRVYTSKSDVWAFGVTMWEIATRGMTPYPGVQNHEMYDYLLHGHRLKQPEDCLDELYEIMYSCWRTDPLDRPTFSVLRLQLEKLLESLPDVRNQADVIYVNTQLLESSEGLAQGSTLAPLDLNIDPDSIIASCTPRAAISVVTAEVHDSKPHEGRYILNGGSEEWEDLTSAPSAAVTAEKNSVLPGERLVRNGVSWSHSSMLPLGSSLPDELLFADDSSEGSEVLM

[6] = molecular target: T2, Tyrosine-protein kinase Mer (Homo sapiens); details: at 10 µM
[7] = molecular target: Hepatocyte growth factor receptor (Homo sapiens) (UniProt P08581); details: at 1 µM
[8] = molecular target: Hepatocyte growth factor receptor (Homo sapiens) (UniProt P08581); details: at 10 µM
[9] = molecular target: MAP kinase-interacting serine/threonine-protein kinase 2 (Homo sapiens) (UniProt Q9HBH9); details: at 1 µM
[10] = molecular target: MAP kinase-interacting serine/threonine-protein kinase 2 (Homo sapiens) (UniProt Q9HBH9); details: at 10 µM
[11] = molecular target: T3, Muscle, skeletal receptor tyrosine-protein kinase (Homo sapiens) (UniProt O15146); details: at 1 µM
T3 sequence (whole entry): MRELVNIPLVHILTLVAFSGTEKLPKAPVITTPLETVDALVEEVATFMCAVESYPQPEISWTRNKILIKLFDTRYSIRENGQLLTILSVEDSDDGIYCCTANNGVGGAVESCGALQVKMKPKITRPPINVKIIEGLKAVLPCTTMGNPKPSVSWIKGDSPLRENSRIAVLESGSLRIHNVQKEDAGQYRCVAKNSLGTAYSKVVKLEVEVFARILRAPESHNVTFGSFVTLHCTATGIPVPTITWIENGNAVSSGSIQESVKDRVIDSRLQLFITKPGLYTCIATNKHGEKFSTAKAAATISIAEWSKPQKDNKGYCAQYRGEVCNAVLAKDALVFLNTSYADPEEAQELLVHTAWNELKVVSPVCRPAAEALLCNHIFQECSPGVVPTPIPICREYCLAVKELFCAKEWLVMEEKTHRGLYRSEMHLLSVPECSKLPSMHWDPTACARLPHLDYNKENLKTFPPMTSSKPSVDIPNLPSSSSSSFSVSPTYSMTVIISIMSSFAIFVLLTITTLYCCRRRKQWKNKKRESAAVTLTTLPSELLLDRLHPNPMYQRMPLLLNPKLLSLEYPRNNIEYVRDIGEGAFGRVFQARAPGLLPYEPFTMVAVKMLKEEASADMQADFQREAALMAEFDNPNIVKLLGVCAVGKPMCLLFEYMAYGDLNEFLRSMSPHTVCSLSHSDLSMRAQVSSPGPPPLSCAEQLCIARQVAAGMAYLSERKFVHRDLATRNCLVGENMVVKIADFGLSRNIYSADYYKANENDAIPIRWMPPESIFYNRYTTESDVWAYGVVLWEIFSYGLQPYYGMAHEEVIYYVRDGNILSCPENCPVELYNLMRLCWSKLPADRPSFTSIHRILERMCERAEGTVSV

[12] = molecular target: T3, Muscle, skeletal receptor tyrosine-protein kinase (Homo sapiens); details: at 10 µM
[13] = molecular target: T4, Serine/threonine-protein kinase Nek11 (Homo sapiens) (UniProt Q8NG66); details: at 1 µM
T4 sequence (whole entry): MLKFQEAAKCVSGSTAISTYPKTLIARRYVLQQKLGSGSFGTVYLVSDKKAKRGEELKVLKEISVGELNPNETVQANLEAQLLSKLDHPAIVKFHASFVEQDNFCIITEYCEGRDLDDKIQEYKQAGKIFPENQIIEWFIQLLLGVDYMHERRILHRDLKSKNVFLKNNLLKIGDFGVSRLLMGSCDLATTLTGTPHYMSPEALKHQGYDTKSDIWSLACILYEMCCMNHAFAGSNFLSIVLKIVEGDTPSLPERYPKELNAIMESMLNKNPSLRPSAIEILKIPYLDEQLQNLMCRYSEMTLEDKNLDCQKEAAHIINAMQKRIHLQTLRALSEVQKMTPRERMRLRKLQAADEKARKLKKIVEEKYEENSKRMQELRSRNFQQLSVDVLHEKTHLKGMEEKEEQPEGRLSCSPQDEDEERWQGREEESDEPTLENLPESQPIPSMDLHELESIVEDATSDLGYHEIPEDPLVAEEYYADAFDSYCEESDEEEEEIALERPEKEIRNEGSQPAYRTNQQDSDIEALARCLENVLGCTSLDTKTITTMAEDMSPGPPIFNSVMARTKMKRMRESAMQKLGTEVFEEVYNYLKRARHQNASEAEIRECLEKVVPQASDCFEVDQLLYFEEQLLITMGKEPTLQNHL

[14] = molecular target: T4, Serine/threonine-protein kinase Nek11 (Homo sapiens); details: at 10 µM
[15] = molecular target: T5, Serine/threonine-protein kinase Nek2 (Homo sapiens) (UniProt P51955); details: at 1 µM
T5 sequence (whole entry): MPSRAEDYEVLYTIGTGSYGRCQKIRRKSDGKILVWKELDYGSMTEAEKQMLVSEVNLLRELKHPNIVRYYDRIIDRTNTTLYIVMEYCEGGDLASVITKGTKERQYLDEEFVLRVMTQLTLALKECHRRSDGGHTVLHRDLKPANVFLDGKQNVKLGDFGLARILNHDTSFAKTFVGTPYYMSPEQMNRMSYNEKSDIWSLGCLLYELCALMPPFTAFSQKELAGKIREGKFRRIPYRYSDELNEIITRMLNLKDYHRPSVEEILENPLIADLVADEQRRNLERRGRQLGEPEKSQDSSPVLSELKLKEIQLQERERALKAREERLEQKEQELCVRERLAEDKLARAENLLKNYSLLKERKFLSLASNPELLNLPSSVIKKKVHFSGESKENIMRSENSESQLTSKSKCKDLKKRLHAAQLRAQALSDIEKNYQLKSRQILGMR

[16] = molecular target: T5, Serine/threonine-protein kinase Nek2 (Homo sapiens); details: at 10 µM
[17] = molecular target: T6, Serine/threonine-protein kinase Nek3 (Homo sapiens) (UniProt P51956); details: at 1 µM
T6 sequence (whole entry): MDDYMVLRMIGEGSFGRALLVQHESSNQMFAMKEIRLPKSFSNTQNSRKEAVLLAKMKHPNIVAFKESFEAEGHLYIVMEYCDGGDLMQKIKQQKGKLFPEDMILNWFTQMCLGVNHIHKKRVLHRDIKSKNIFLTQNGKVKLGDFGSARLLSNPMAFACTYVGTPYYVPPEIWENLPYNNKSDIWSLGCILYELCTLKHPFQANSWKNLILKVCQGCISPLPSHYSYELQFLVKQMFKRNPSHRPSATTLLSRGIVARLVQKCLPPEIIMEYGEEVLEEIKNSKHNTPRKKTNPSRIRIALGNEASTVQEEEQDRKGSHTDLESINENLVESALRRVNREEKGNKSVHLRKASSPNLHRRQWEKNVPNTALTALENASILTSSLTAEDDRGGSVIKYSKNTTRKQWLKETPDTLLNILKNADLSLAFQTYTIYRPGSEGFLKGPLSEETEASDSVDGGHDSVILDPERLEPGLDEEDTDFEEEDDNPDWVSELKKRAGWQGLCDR

[18] = molecular target: T6, Serine/threonine-protein kinase Nek3 (Homo sapiens); details: at 10 µM
[19] = molecular target: Serine/threonine-protein kinase tousled-like 2 (Homo sapiens) (UniProt Q86UE8); details: at 1 µM
[20] = molecular target: Serine/threonine-protein kinase tousled-like 2 (Homo sapiens) (UniProt Q86UE8); details: at 10 µM

Chain of Serine/threonine-protein kinase 24 (Homo sapiens) (Q9Y6E0 whole entry, looked up): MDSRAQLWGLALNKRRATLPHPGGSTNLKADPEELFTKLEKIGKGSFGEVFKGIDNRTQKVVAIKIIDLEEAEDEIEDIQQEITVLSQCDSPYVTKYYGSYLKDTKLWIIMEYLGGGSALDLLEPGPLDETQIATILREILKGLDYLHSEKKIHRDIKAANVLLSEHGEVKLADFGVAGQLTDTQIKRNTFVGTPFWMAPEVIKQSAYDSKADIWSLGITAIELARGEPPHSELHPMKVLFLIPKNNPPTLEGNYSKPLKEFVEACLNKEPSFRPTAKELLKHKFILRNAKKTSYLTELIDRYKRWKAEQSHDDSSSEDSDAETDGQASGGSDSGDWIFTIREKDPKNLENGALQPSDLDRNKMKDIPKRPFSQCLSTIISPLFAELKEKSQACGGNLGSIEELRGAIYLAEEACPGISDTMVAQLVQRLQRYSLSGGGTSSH
Chain of Serine/threonine-protein kinase tousled-like 2 (Homo sapiens) (Q86UE8 whole entry, looked up): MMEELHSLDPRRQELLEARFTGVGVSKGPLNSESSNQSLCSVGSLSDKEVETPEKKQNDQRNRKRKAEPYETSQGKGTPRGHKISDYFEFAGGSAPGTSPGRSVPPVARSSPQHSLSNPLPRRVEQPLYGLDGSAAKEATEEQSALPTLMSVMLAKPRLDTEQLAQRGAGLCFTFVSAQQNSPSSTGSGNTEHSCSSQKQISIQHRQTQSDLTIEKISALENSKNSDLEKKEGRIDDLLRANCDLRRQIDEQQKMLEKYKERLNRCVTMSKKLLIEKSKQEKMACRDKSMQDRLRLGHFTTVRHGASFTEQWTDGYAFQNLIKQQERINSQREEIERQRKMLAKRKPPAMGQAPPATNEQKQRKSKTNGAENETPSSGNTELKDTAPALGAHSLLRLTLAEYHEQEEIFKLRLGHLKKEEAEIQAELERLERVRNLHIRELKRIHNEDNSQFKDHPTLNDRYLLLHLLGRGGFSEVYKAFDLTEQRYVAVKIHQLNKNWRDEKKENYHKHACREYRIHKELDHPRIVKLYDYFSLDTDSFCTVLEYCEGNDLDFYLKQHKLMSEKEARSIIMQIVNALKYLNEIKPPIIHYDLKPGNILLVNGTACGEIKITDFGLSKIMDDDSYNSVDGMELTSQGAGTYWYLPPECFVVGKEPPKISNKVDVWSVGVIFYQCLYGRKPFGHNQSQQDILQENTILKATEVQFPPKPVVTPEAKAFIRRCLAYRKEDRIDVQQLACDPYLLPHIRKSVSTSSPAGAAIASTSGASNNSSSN
Chain of MAP kinase-interacting serine/threonine-protein kinase 2 (Homo sapiens) (Q9HBH9 whole entry, looked up): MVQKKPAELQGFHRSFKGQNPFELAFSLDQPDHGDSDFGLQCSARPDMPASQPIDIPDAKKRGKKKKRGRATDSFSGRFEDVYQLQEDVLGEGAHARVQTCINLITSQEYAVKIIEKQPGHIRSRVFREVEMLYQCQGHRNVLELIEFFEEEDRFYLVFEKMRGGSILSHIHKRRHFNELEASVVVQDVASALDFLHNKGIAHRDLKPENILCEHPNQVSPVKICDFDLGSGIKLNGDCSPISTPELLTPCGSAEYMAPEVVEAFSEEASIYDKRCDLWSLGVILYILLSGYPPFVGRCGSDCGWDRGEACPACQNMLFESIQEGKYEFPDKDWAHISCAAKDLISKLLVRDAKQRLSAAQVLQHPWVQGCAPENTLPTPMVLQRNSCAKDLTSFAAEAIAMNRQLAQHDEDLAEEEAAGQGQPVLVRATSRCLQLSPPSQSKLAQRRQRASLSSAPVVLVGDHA
Chain of Hepatocyte growth factor receptor (Homo sapiens) (P08581 whole entry): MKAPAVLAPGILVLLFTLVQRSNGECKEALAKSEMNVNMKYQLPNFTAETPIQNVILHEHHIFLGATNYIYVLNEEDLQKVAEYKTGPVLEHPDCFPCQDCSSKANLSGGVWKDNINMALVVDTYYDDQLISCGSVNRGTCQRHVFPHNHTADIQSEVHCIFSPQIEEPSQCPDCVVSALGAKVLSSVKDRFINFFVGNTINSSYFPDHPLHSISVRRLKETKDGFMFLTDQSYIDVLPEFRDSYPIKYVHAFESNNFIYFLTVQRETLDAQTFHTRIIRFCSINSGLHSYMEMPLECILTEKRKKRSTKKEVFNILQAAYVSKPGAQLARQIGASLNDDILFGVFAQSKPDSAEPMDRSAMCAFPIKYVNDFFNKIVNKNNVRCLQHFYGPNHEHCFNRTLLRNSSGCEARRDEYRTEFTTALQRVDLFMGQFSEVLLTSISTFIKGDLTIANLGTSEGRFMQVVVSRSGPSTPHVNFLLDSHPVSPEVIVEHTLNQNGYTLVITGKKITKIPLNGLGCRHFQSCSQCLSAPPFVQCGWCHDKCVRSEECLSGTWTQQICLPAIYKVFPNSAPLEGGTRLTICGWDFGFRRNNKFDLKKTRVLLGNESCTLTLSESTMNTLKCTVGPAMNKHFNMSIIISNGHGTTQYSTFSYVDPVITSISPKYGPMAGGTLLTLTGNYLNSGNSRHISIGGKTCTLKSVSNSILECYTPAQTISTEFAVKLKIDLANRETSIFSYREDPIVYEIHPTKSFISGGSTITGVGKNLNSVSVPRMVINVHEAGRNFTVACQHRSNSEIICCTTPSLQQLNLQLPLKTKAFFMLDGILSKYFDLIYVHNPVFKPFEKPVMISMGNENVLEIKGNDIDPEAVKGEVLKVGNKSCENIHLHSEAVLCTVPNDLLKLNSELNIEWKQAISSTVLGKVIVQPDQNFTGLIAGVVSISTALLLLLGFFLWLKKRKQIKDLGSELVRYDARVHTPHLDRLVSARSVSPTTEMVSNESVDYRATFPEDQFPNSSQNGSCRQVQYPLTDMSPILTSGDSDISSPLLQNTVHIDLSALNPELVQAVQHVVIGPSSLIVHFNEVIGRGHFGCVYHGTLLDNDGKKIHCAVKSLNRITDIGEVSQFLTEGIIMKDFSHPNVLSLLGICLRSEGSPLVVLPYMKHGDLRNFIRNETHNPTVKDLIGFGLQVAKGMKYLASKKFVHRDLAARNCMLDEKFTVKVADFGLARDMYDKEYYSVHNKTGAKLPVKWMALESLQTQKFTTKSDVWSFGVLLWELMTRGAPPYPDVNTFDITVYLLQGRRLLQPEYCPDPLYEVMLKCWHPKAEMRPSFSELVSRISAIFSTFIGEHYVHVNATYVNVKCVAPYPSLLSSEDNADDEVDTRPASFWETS

SMILES	residual activity [1] [%]	residual activity [2] [%]	residual activity [3] [%]	residual activity [4] [%]	residual activity [5] [%]	residual activity [6] [%]	residual activity [7] [%]	residual activity [8] [%]	residual activity [9] [%]	residual activity [10] [%]	residual activity [11] [%]	residual activity [12] [%]	residual activity [13] [%]	residual activity [14] [%]	residual activity [15] [%]	residual activity [16] [%]	residual activity [17] [%]	residual activity [18] [%]	residual activity [19] [%]	residual activity [20] [%]
O=C1NC(=O)/C(=C/c2ccc3c(c2)OC(F)(F)O3)S1	106	102	60	70	110	95	87	78	109	96	110	89	80	82	97	94	117	88	112	97
O=C(Nc1cccc(Nc2cc(Nc3cccc(C(F)(F)F)c3)ncn2)c1)C1CC1	106	65	69	42	78	74	103	75	39	9	96	48	117	103	73	96	95	63	102	97
CO[C@H]1C[C@@H]2CC[C@@H](C)[C@@](O)(O2)C(=O)C(=O)N2CCCC[C@H]2C(=O)O[C@H]([C@H](C)C[C@@H]2CC[C@@H](O)[C@H](OC)C2)CC(=O)[C@H](C)/C=C(\C)[C@@H](O)[C@@H](OC)C(=O)[C@H](C)C[C@H](C)/C=C/C=C/C=C/1C	94	84	64	76	101	93	95	105	105	88	87	86	97	112	83	81	113	64	92	83
O=C1Nc2cc(Br)ccc2/C1=C1/Nc2ccccc2/C1=N\O	10	5	62	70	26	4	118	97	62	77	80	84	69	45	89	86	65	70	81	48
Oc1n[nH]c2nnc(-c3c(-c4ccccc4)nn4ccccc34)cc12	96	86	72	71	98	105	104	113	107	99	87	84	56	74	95	93	77	103	83	82
Nc1cccc(-c2cc3c(Oc4cccc(O)c4)ncnc3[nH]2)c1	99	69	65	23	81	35	63	22	68	20	73	17	54	25	97	71	42	23	90	87
Cn1cnc2cc3c(Nc4cccc(Br)c4)ncnc3cc21	98	92	78	80	79	58	85	68	26	13	104	85	89	106	87	109	111	74	103	92
NC(=O)c1ccc2[nH]c(-c3ccc(Oc4ccc(Cl)cc4)cc3)nc2c1	100	74	79	82	95	95	128	101	61	19	84	63	54	33	82	82	75	91	86	82
Cc1ccc(NC2=CC(=O)c3sc(C)nc3C2=O)cc1	109	100	78	83	98	110	91	118	98	110	90	85	66	75	91	89	81	101	87	84
CC[n+]1c(/C=C/N(C)c2ccccc2)n(-c2ccccc2)c2ccc(-c3nc4ccccc4s3)cc21	109	71	78	79	113	48	97	74	104	63	114	58	71	99	83	123	116	92	109	80
CNc1cc2c(Nc3cccc(Br)c3)ncnc2cn1	103	88	76	86	96	84	89	73	21	12	105	93	109	103	78	109	106	63	99	93
CC(=O)O/N=C1\C(=C2\C(=O)Nc3cc(Br)ccc32)Nc2ccccc21	65	18	85	74	39	6	89	81	101	92	73	51	60	67	101	87	82	84	92	86
CCC(=O)Nc1ccc2ncnc(Nc3cccc(Br)c3)c2c1	121	91	69	69	108	86	99	100	30	9	96	84	84	92	73	99	109	98	103	92
